SUMO Mot1 rescue = blocks SUMOylation pathway, rescuing yeast Mot1-301 growth. AID 2716. growth rescue, % at 18.8 µM. S. cerevisiae Mot1-301 growth rescue, ATP luminescence, 38.5C; percent above DMSO median, 100 means doubled. 1% of 320,000 active;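 active = every valid replicate shows activation above 250% relative to neutral control wells; inactive = the rest, any valid replicate at or below 250%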;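 also: OY570 slx delta 5 strain wells were the positive control but not used for scaling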
ATG4B inh = ATG4B (human) cysteine protease inhibition | ATG4B cleavage of LC3-PLA2, NBD-HPC fluorescence, 1 h | inhibition, % at 8.33 µM | 0.51% of 340,000 active | AID 504462; in the data active = inhibition above about 40%
Target sequence (Q9Y4P1 whole entry, looked up): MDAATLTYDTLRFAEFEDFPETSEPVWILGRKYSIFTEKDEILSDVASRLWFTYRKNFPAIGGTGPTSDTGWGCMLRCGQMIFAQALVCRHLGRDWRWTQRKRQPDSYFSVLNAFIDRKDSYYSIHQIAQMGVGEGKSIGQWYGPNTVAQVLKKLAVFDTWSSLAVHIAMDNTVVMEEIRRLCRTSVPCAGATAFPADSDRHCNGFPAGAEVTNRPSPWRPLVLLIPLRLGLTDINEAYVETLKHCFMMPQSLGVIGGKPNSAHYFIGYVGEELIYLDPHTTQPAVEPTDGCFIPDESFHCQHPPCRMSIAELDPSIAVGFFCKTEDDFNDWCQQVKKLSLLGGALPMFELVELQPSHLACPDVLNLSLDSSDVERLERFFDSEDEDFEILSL
AI-2 QS mod = modulators of Vibrio harveyi AI-2 quorum sensing system; Vibrio harveyi JMH597 AI-2 luminescence/OD600 ratio, 9 h; active compounds read low; strain lacks LuxN and CqsS sensors; 0 = neutral-control median; activity change, % at 7.5 µM; 0.4% of 300,000 active; in the data active = activity change below about -75%, passing the limit was not always enough;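 also: luminescence divided by OD600 gain over 9 h not by final OD600 alone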
V-ATPase pH = yeast V-ATPase proton transport regulation by pHLuorin | AID 504577 | response, % at 10 µM | S. cerevisiae, pHLuorin cytosolic pH fluorescence | 0.37% of 350,000 active; in the data active = response mostly above about 7.3%, no sharp cut-off; inactive = mostly below about 5.4%; also: actives read high
Efflux pump mplx = inhibitors of Candida antifungal efflux pumps expressed in yeast. 0.44% of 330,000 active. inhibition, % at 10 µM. AID 485275. S. cerevisiae Candida pump triplex, Nile Red efflux;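 active = plate passing quality check with inhibition over a set limit, or well fluorescence over plate mean plus 4 SD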;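 also: Nile Red retained in pooled yeast measured as flow cytometry median fluorescence; 0% = buffer negative control and 100% = Enniatin B positive control; higher means more Nile Red kept so more efflux inhibition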
Yeast cmpd fluor = compound fluorescence in yeast efflux pump counter-screen | fluorescence ratio to DMSO, % at 10 µM | shares compounds with Efflux pump mplx | AID 588517 | S. cerevisiae AD/pABC3, flow cytometry | 4% of 1,700 active;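 active = fluorescence ratio to DMSO above its plate's cutoff, the plate mean ratio plus 5 SD, cut at about 210% in these data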;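 also: unstained yeast with no Nile Red so the signal is compound autofluorescence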
CaMdr1 efflux inh = inhibitors of Candida albicans Mdr1 efflux pump; S. cerevisiae AD/CaMDR1, Nile Red efflux, flow cytometry; shares compounds with Efflux pump mplx; inhibition, % at 10 µM; 1% of 1,700 active; in the data active = inhibition above about 26%;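 also: 0% = DMSO vehicle and 100% = reference inhibitor; higher means more Nile Red retained so more efflux inhibition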
Cdr2 pump inh = Candida Cdr2 efflux pump inhibition | 4% of 1,700 active | Nile Red retention ratio vs DMSO, % at 10 µM | shares compounds with Efflux pump mplx | S. cerevisiae AD/CaCDR2, Nile Red retention, flow cytometry | AID 588520; in the data active = Nile Red retention ratio vs DMSO above about 190%;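 also: higher ratio means more blocking of Cdr2 efflux of the dye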
CaCdr1 efflux inh = inhibitors of Candida albicans Cdr1 efflux pump | 1% of 1,700 active | S. cerevisiae AD/CaCDR1, Nile Red efflux, flow cytometry | AID 588522 | shares compounds with Efflux pump mplx | inhibition, % at 10 µM;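 active = inhibition above the screen-wide mean plus twice its standard deviation, cut at about 32% in these data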
* hit, by the source's call. Sampled rows, rich in hits. Any-hit rate of the full collection: about 2.5%.

For Cc1ccnc(N2C(=O)c3cccc4c([N+](=O)[O-])ccc(c34)C2=O)c1 the results were SUMO Mot1 rescue -13.5, ATG4B inh -11.1, AI-2 QS mod 18.0, V-ATPase pH -27.0, Efflux pump mplx 0.9*, Yeast cmpd fluor 215.7, CaMdr1 efflux inh 0.7, Cdr2 pump inh 128.8 and CaCdr1 efflux inh 0.8.
Cc1ccc2c(c1)NC(=O)C(CC(=O)N(C)Cc1ccccc1)O2 (configuration not stated) was read as SUMO Mot1 rescue -0.6, ATG4B inh 2.0, AI-2 QS mod 8.6, V-ATPase pH 1.2 and Efflux pump mplx 0.0.
For CCN(CC(=O)Nc1ccc(NC(C)=O)cc1)CC(=O)Nc1ccccc1C(=O)c1ccccc1 the results were SUMO Mot1 rescue -19.7, ATG4B inh -8.7, AI-2 QS mod 19.5, V-ATPase pH 5.2, Efflux pump mplx 0.7*, Yeast cmpd fluor 114.3, CaMdr1 efflux inh 0.3, Cdr2 pump inh 112.2 and CaCdr1 efflux inh 0.2.
Screening Cc1cc(O)c(N)c(C)c1Cl returned SUMO Mot1 rescue -22.9, ATG4B inh -7.2, AI-2 QS mod 6.4, V-ATPase pH 1.9, Efflux pump mplx 0.8*, Yeast cmpd fluor 110.0, CaMdr1 efflux inh 0.0, Cdr2 pump inh 91.9 and CaCdr1 efflux inh 0.0.
`COc1ccc(CCC(=O)Nc2ccc3c(c2)OCCO3)cc1` gave SUMO Mot1 rescue -2.5, ATG4B inh -3.6, AI-2 QS mod 32.3, V-ATPase pH 2.4 and Efflux pump mplx 0.3.
`CCOc1ccc(CNC(=O)NS(=O)(=O)c2ccc(OC)cc2)cc1` gave SUMO Mot1 rescue -9.2, ATG4B inh -5.2, AI-2 QS mod 0.6, V-ATPase pH 4.9, Efflux pump mplx 5.9*, Yeast cmpd fluor 97.6, CaMdr1 efflux inh 0.1, Cdr2 pump inh 107.2 and CaCdr1 efflux inh -0.1.
For CCOC(=O)c1ccccc1NC(=O)c1cn(-c2ccc(OC)cc2)c(=O)c2ccccc12 the results were SUMO Mot1 rescue 4.0, ATG4B inh -6.2, AI-2 QS mod 31.2, V-ATPase pH -1.8, Efflux pump mplx 15.2*, Yeast cmpd fluor 93.7, CaMdr1 efflux inh 0.1, Cdr2 pump inh 101.5 and CaCdr1 efflux inh 0.0.
`Cn1c(CCN2CCN(c3ccccn3)CC2)nc2cc(NC(=O)COc3ccccc3)ccc21` gave SUMO Mot1 rescue -1.5, ATG4B inh -14.1, AI-2 QS mod 36.2, V-ATPase pH 1.6 and Efflux pump mplx 0.0.
`O=C1Nc2ccccc2C1=Nc1cccc(Cl)c1` gave SUMO Mot1 rescue 142.6, ATG4B inh 2.2, AI-2 QS mod 22.4, V-ATPase pH 0.6 and Efflux pump mplx 0.3.
For CC[C@@H]1CCCCc2ccccc2[C@H](C(=O)C[C@@H](O)CC(C)=O)OC1=O the results were SUMO Mot1 rescue 11.0, ATG4B inh -2.2, V-ATPase pH -1.2 and Efflux pump mplx -0.1.
`Cc1cc(NC(=O)Cn2nc(C(=O)O)c3ccccc3c2=O)ccc1Br` gave SUMO Mot1 rescue 20.7, ATG4B inh -6.7, AI-2 QS mod 31.2, V-ATPase pH 5.4 and Efflux pump mplx 0.0.
Screening CCN(C(=O)c1ccc(NC(=O)C2CCCCC2C(=O)O)cc1)c1ccccc1 (configuration not stated) returned V-ATPase pH 0.7.
`S=C(/N=c1/sccn1Cc1ccccc1)NC1CC1` gave SUMO Mot1 rescue -16.8, ATG4B inh -0.3, AI-2 QS mod 27.3, V-ATPase pH -4.2, Efflux pump mplx 1.3*, Yeast cmpd fluor 101.1, CaMdr1 efflux inh -0.1, Cdr2 pump inh 106.3 and CaCdr1 efflux inh 0.0.

Screening data: PubChem BioAssay, several laboratories
